The source of these data is PubChem BioAssay (NCI).

Test systems include RPMI-8226 leukemia; OVCAR-8 ovarian; OVCAR-5 ovarian; OVCAR-4 ovarian; SK-OV-3 ovarian; IGROV1 ovarian; OVCAR-3 ovarian; HS 578T breast; NCI/ADR-RES ovarian; T-47D breast; BT-549 breast; MDA-MB-435 melanoma; SW-620 colon; MCF7 breast; HCT-116 colon; HCC-2998 colon; KM12 colon.
What all share (assay): NCI-60 one-dose screen, 48 h (100 = growth as untreated, 0 = no growth, -100 = all killed)
Common to all, as to conditions: 10 µM unless noted

SMILES strings stand for the structures. Compounds without any hit were thinned out: in the full panel of roughly 83,000, 20% have a hit.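 Assay: single dose, 48 h. Readout: percent growth (0 = no net growth; negative = cell death). Active: <10.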 A number with no mark means an inactive call. Activity calls are given as the source filed them.

`N#CCCCCCn1c2ccccc2c2c3c(c4c5ccccc5[nH]c4c21)C(=O)N(O)C3=O`: the growth was -18.3% (active) with RPMI-8226 leukemia; 7.06% (active) with OVCAR-8 ovarian; -18.3% (active) in the assay with OVCAR-5 ovarian; 19.5% with OVCAR-4 ovarian; 41.3% with SK-OV-3 ovarian; -1.36% (active) in the assay with IGROV1 ovarian. The growth with OVCAR-3 ovarian was -13.4% (active); in the assay on HS 578T breast, 19.8%; in the assay on NCI/ADR-RES ovarian, 67.9%; with T-47D breast, 14.2%; in the assay on BT-549 breast, 16.1%; in the assay on MDA-MB-435 melanoma, 14.3%. The growth in the assay on SW-620 colon is 12.5%; in the assay with MCF7 breast, 6.24% (active); in the assay with HCT-116 colon, -33.3% (active); in the assay with HCC-2998 colon, 1.36% (active); in the assay on KM12 colon, 4.16% (active).
Consider `COc1ccc(/C=C(\C#N)c2ccccc2)cc1`, for which the growth with RPMI-8226 leukemia is 84.7%; in the assay on OVCAR-8 ovarian it was 92%; in the assay on OVCAR-5 ovarian, 92.1%; in the assay with OVCAR-4 ovarian, 85.9%; in the assay with SK-OV-3 ovarian, 114%; with IGROV1 ovarian, 87.9%. The growth with OVCAR-3 ovarian is 95.1%; in the assay with HS 578T breast it was 85.7%; with NCI/ADR-RES ovarian, 78%; with T-47D breast, 88.6%; in the assay with BT-549 breast it was 85.4%; with MDA-MB-435 melanoma, 12%. For the same compound, the growth is 71.4% in the assay with SW-620 colon, 103% in the assay on MCF7 breast, 85.4% with HCT-116 colon and 49.2% with KM12 colon.
As for `Nc1ccc(C2=NN(c3ccccc3)C(c3ccc(Cl)cc3)C2)cc1` (centres undefined), the growth is -20.1% (active) in the assay with RPMI-8226 leukemia; 81.8% with OVCAR-8 ovarian; 84.2% in the assay on OVCAR-5 ovarian; 96.7% with OVCAR-4 ovarian; 90.1% in the assay with SK-OV-3 ovarian; 94.5% with IGROV1 ovarian. Moreover, the growth with OVCAR-3 ovarian is 51.7%; with HS 578T breast, 102%; in the assay with NCI/ADR-RES ovarian, 89.6%; in the assay with T-47D breast, 63.8%; with BT-549 breast, 70.4%; in the assay with MDA-MB-435 melanoma, 49.9%. Besides, the growth was 41.2% in the assay with SW-620 colon, 14.5% in the assay on MCF7 breast, -57.3% (active) with HCT-116 colon and 18.3% in the assay with KM12 colon.
Consider `N#Cc1c2ccccc2c2n1-c1ccccc1OC(c1ccccc1)C2=O` (centres undefined), for which the growth was 18.1% in the assay with RPMI-8226 leukemia; 11.6% in the assay on OVCAR-8 ovarian; 56.1% in the assay with OVCAR-5 ovarian; 14.6% in the assay on OVCAR-4 ovarian; 65.4% with SK-OV-3 ovarian; 43% with IGROV1 ovarian. Besides, the growth is 41.1% in the assay with OVCAR-3 ovarian; 40.1% in the assay with HS 578T breast; 14% in the assay with NCI/ADR-RES ovarian; 23.2% in the assay on T-47D breast; 9.32% (active) in the assay with BT-549 breast; 24.1% in the assay on MDA-MB-435 melanoma. For the same compound, the growth in the assay with SW-620 colon is 56.9%; in the assay with MCF7 breast it was 72.4%; in the assay with HCT-116 colon it was 11.3%; in the assay with KM12 colon, 16%.
As to `S=C1SCN(Cc2ccccc2)CN1Cc1ccco1`, the growth was 37.5% in the assay with RPMI-8226 leukemia; 89.1% in the assay on OVCAR-8 ovarian; 120% with OVCAR-5 ovarian; 99.9% in the assay on OVCAR-4 ovarian; 96.2% in the assay on SK-OV-3 ovarian; 84.4% in the assay with IGROV1 ovarian. In addition, the growth was 75.3% in the assay with OVCAR-3 ovarian; 109% with HS 578T breast; 99.2% in the assay with NCI/ADR-RES ovarian; 59.3% in the assay with T-47D breast; 102% in the assay with BT-549 breast; 37.8% in the assay with MDA-MB-435 melanoma. In addition, the growth with SW-620 colon is 41.7%; with MCF7 breast, 18.2%; in the assay with HCT-116 colon it was 25.5%; in the assay with KM12 colon, 58.2%.
As to `COc1cc(/C=C/C(=O)c2c(-c3ccc(F)cc3)nc3sc(C)nn23)cc(OC)c1OC`, the growth is 0.772% (active) in the assay on RPMI-8226 leukemia; 9.66% (active) in the assay on OVCAR-8 ovarian; 18.7% in the assay on OVCAR-5 ovarian; 44.1% with OVCAR-4 ovarian; 15.5% with SK-OV-3 ovarian; 28.7% in the assay on IGROV1 ovarian. Also, the growth with OVCAR-3 ovarian is -16.4% (active); in the assay with HS 578T breast, 50.1%; in the assay on NCI/ADR-RES ovarian it was 23.4%; with T-47D breast, -8.41% (active); in the assay with BT-549 breast, 12%; with MDA-MB-435 melanoma it was 11.9%. Further, the growth with SW-620 colon is 19.2%; in the assay on MCF7 breast, 14.3%; in the assay on HCT-116 colon, 14.7%; in the assay with KM12 colon, 21.8%.
Turning to `O=C1C2C3C=CC(O3)C2C(=O)N1Nc1ccccc1` (centres undefined), the growth is 108% with RPMI-8226 leukemia; 105% in the assay on OVCAR-8 ovarian; 97.4% with OVCAR-5 ovarian; 102% with OVCAR-4 ovarian; 118% in the assay with SK-OV-3 ovarian; 124% in the assay with IGROV1 ovarian. Also, the growth with OVCAR-3 ovarian is 113%; in the assay on HS 578T breast, 111%; in the assay with NCI/ADR-RES ovarian, 105%; in the assay on T-47D breast, 112%; in the assay with BT-549 breast, 108%; with MDA-MB-435 melanoma it was 96.9%. Moreover, the growth was 108% with SW-620 colon; 98.9% with MCF7 breast; 106% with HCT-116 colon; 102% in the assay on HCC-2998 colon; 115% in the assay with KM12 colon.
